Test results as given in PubChem BioAssay AID1508600 (Functional Genomics Laboratory (NCATS/FGL), 2020).
Among all 53,000 sequences or so, about 3,700 (7%) were called active. The full list was thinned out, with actives kept by preference. A number with no mark means an inactive call.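 The calls were made as follows: active = gene knockdowns whose robust z-score for IL-1 alpha signal is at least 2 or at most -2, so actives lie on both sides; inactive = the rest.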

assay: Components of the Cytosolic LPS Sensing Pathway: Gene Identification via Genome-wide siRNA Screen; details: RAW264.7 macrophages, IL-1a HTRF, actives lie on both sides, screened at 100 nM (by protocol), cells primed 5 h with Pam3CSK4 first;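 also: robust z of the log signal after scaling to non-targeting control siRNA wells of the plate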
Procedure, shortened: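 RAW264.7; siRNA 100 nM final, RNAiMAX, 48h 37 degrees C; Pam3CSK4 5 h; LipidA + TransIT-TKO 24 h; IL-1a HTRF; CellTiter-Glo viability; robust z vs negative-control median.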

| Sequence | z-score |
| --- | --- |
| GGCACACAGUUUUGUACAUTT against Nfat5 | 2.25 (active) |
| GGAUAUGUUUGGUUAUUUCTT against Acbd4 | -0.0997 |
| GGAACAGUCCUACUGAUAUTT against Cdkn1a | -0.271 |
| CGAAGAUAAUUAUGGAGCCTT against Fat4 | 0.548 |
| GGCAGCAGGAUGCAGAAAUTT against Ngef | -2.43 (active) |
| GCCCUUGAACGGAGAAUAGTT against Brk1 | -1.59 |
| GGAGAAGGAUGGAGUGUUUTT against Brms1l | 1.8 |
| GGCGAGCAUCGCUAUUGACTT against Zcrb1 | 0.734 |
| GCACUUCAGUUUACAAAACTT against Mier3 | -0.891 |
| GGCAUUGGAUCUUCAUUUUTT against Slc18a1 | 2.35 (active) |
| GGAUUUGACCAGUAUAAGUTT against Ptgs2 | -1.05 |
| GCUACUCUUUGUCUCAUGUTT against Hexb | -0.826 |
| GGAAAUCGAUAGUUUCUUCTT against Olfr1302 | -0.0687 |
| GUGGUCUUUAUCGGCAUGATT against Slc35c1 | 0.287 |
| GCUGGCUAGAAUCUUACCCTT against Aph1c | 0.554 |
| GGUCCUGAAGAUACAUAUUTT against Taf2 | -2.42 (active) |
| GGCUCACGAGGAACUAAAUTT against Ift52 | 0.115 |
| GGAGGACCAUUGUAAGUAGTT against 9930022D16Rik | 2.17 (active) |
| GGAAAACAAGGAACAUGCGTT against Scgb1b2 | 0.138 |
| CCUGGACACGAUUUCAGAGTT against Rbm6 | 1.18 |
| CCCAUCUCCUUAAAGUCAATT against Ripk3 | 1.32 |
| CCGAGUUUGGGAAUAACUUTT against Cacna1a | 1.45 |
| GGCUUAAGUAUUUUUCUGATT against Aktip | -0.269 |

| Sequence | z-score |
| --- | --- |
| GGAGAUUCAGAAUUACUGATT against Krit1 | -0.818 |
| CCAGAAUGGCGGGUAUUUGTT against Fbln5 | 2.14 (active) |
| GGAAAGUGAAAGUUAGUUUTT against Cbx6 | 0.244 |
| GCAACACGUACGAGCUCAATT against Pou2af1 | -0.926 |
| GGCUCCUAUAUACUGAUCATT against Olfr1402 | -2.65 (active) |
| GGCUUACCUGAACUUUCUGTT against Degs2 | -0.381 |
| GGAUUGCCCUGUGGACAAGTT against Nr4a1 | 0.963 |
| GCAUUUGGAAUUUACCAUGTT against Wdr47 | 1.13 |
| GGCUUACUUCAUUUCAGUUTT against Zfp526 | 0.0808 |
| CCAAGCAUAUGUGGUUGUUTT against Gpbp1l1 | -2.01 (active) |
| GGCUUUGUCGUUAAUUUUUTT against Auh | 0.322 |
| GCAACAUUGGAUGUACUCATT against Hdac10 | -2.63 (active) |
| GGGACAGAUACUAAACUCUTT against Wfdc2 | 3.49 (active) |
| GGAUAUUUCAGUUGGCGGGTT against Lama2 | -0.158 |
| GGCAUAUGAUGAUAAGUAATT against P2ry14 | 0.691 |
| GGGUGAGAUAGGAAAGUGGTT against Rab43 | -0.111 |
| AAUCUUGAGAGAUUUCUCCTT against Scd2 | -0.047 |
| CCAGAUACUUCUCAUGGCGTT against Dipk1b | -0.0671 |
| GCCUAUGGGUCAUUUCAAATT against Dock11 | -0.968 |
| GCCUAACCAACAAUUCUACTT against Oas1b | 1.61 |
| CCCAGAACACCGUAUACUUTT against Itga3 | 3.95 (active) |
| GGAGGAGAAUGCCACAACUTT against Cd320 | -0.227 |
| GGCUCUAUCUUAAAAUAACTT against 4930542C12Rik | 0.125 |

| Sequence | z-score |
| --- | --- |
| GGACCUUUUAUCUGAAAUGTT against Papln | 1.54 |
| GGCUGUCUUACAAUGUAAUTT against Gabrb2 | -0.638 |
| CGCUAUGAAACCUCACUAATT against E2f1 | -0.598 |
| GGAGACUCCAACUACUUCATT against Sycp1 | 1.23 |
| CGGGUUCCCAGGAAUUAAGTT against Col4a6 | 0.304 |
| UUUACUCUCAUGGUAACCUTT against Olfr798 | -0.386 |
| GGUUCUAAAACUUAACAAGTT against Brf2 | 2.7 (active) |
| AUCUCUCCUGUUCUAACACTT against Olfr26 | -0.242 |
| GGAACAACUCCUGUUCCCATT against Obscn | 1.85 |
| GGUAUACCACUAUUCUCACTT against Olfr649 | 0.705 |
| CCCUAACUCUGUUAAUGCATT against Casp14 | -0.627 |
| GGAAAAUGCUCACAUAGUGTT against Pak1ip1 | 0.442 |
| GCAGUACAUAGGACAAUACTT against Ccdc97 | 0.0835 |
| GGGUUUCAACCGUCACCUGTT against Pygl | -1.89 |
| GGUUUCUUCAUCUUGUAUUTT against Gjd4 | 0.184 |
| CGCAGAACCCUGGUUUCUATT against Trappc11 | -0.232 |
| GGCAAAGGAUCCAAGUUUGTT against Tmem123 | 2.81 (active) |
| GUGGGAAUUCUGAAAAAUATT against Vmn1r231 | 0.301 |
| GGUCAUCCUUGCCAAUCUCTT against Olfr686 | -2.11 (active) |
| CGGUUAGUCUGUCAGUAUCTT against Xrcc3 | 0.488 |
| GGGUAUUUUCACUGAAAGUTT against Ltbp3 | 0.431 |
| GGGUAUCAACCACUUUUUUTT against Serping1 | 2 |
| GCUGGCUUUAAAAAUAUCUTT against Nt5dc3 | 0.174 |
